# Laboratory results as given in article PMC5540273 (PLoS ONE, 2017).
# Columns and labels:
# Details in all cases: concentration: 1 μM, replicates: in singlicate; n = 1
# [1] = tested on: PRKD3
# [2] = tested on: PRKG1
# [3] = tested on: PRKG2
# [4] = tested on: T1, PRKR
# T1 construct: gene EIF2AK2
# [5] = tested on: PRKX
# [6] = tested on: PRP4
# [7] = tested on: T2, PYK2
# T2 construct: gene PTK2B
# [8] = tested on: QSK
# [9] = tested on: RAF1
# [10] = tested on: RET
# [11] = tested on: RIOK1
# [12] = tested on: RIOK2
# [13] = tested on: RIOK3
# [14] = tested on: RIPK1
# [15] = tested on: RIPK2
# [16] = tested on: RIPK4
# [17] = tested on: RIPK5
# [18] = tested on: ROCK1
# [19] = tested on: ROCK2
# [20] = tested on: ROS1
# 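Also: KINOMEscan kinase panel screen.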
SMILES,%Inh [1],%Inh [2],%Inh [3],%Inh [4],%Inh [5],%Inh [6],%Inh [7],%Inh [8],%Inh [9],%Inh [10],%Inh [11],%Inh [12],%Inh [13],%Inh [14],%Inh [15],%Inh [16],%Inh [17],%Inh [18],%Inh [19],%Inh [20]
COc1cc(Nc2nccc(-c3c(-c4cccc(NC(=O)c5c(F)cccc5F)c4)nn4ccccc34)n2)cc(OC)c1OC [GSK323521],42%,31%,0%,15%,22%,1%,2%,3%,16%,29%,34%,14%,0%,93.9%,79%,0%,67%,0%,6%,0%
Nc1ncnc2c1nc(-c1ccccc1)n2-c1ccccc1 [SKF-97293],22%,7%,0%,27%,3%,15%,8%,26%,0%,17%,0%,1%,6%,3%,7%,27%,36%,56%,43%,15%
O=C(Nc1n[nH]c2cc(-c3ccoc3)ccc12)C1CC1 [SB-738481],0%,0%,14%,0%,0%,0%,9%,11%,0%,0%,68%,5%,0%,28%,0%,17%,3%,0%,0%,9%
CC(C)c1nc(-c2cccc(NS(=O)(=O)c3c(F)cccc3F)c2F)c(-c2ccnc(Nc3ccc(N4CCOCC4)nc3)n2)s1 [GSK2008607],100%,0%,0%,29%,0%,0%,3%,90.5%,100%,99.7%,22%,0%,17%,0%,96.3%,15%,92.6%,0%,0%,35%
Fc1ccc(-c2ncn(C3CCNCC3)c2-c2ccnc(Oc3ccc(-c4ccccc4)cc3)n2)cc1 [SB-245391],0%,6%,26%,25%,0%,0%,80%,7%,0%,3%,7%,0%,5%,0%,70%,34%,33%,0%,7%,0%
O=C(Nc1cccc(-c2nn3ncccc3c2-c2ccnc(Nc3ccccc3)n2)c1)c1c(F)cccc1F [GSK198271],47%,0%,0%,0%,11%,6%,27%,10%,94.1%,99.7%,4%,17%,16%,0%,94.8%,10%,6%,34%,0%,28%
CC(C)(C)c1ccc2nccc(Nc3cccc(O)c3)c2c1 [GW856795],77%,1%,4%,0%,0%,27%,0%,0%,0%,94.7%,21%,0%,24%,0%,34%,43%,0%,55%,30%,0%
Nc1n[nH]c2cnc(-c3ccccc3)cc12 [SB-642124],0%,0%,0%,0%,19%,18%,5%,0%,11%,0%,31%,20%,100%,30%,29%,25%,0%,40%,18%,0%
Clc1ccc(-c2nn3ncccc3c2-c2ccnc(Nc3ccc4c(c3)OCCO4)n2)cc1 [GW829116],3%,0%,0%,0%,0%,0%,24%,0%,16%,24%,0%,0%,0%,0%,83%,0%,0%,37%,0%,0%
